Test results reported in PubChem BioAssay (Tox21).
Inconclusive results are not listed. Calls of active or inactive are those of the source. Calls come from the whole dose curve.

target: Acetylcholinesterase (Homo sapiens) (UniProt P22303); assay: Acetylcholinesterase (AChE) small molecule antagonists: colormetric cell-based qHTS assay (AID 1347395); conditions: SH-SY5Y cells AChE activity, colorimetric (Ellman); series mostly up to 115 µM; activity, negative = inhibition: at the top concentration; note: nearly all actives have a fitted effect of over 30% in size
Sequence (P22303 whole entry, looked up): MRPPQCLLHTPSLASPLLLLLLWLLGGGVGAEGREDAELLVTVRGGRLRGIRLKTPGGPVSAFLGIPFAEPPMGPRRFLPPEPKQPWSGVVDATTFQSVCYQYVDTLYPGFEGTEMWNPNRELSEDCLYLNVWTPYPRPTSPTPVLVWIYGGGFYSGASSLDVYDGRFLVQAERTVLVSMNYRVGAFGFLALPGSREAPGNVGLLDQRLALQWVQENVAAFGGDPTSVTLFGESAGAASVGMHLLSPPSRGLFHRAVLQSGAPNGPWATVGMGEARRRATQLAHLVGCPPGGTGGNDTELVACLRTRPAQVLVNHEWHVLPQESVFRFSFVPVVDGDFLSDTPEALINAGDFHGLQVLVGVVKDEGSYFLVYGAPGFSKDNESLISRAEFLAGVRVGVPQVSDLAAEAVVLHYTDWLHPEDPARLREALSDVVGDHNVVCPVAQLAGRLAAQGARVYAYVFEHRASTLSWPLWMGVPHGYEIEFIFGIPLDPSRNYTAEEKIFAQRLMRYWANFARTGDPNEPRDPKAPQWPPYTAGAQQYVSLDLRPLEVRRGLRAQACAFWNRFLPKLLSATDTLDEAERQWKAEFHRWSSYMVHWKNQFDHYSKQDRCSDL
Method in brief: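 In this cell-based qHTS, attached SH-SY5Y cells were treated with test chemicals for 30 min, after which acetylthiocholine hydrolysis was followed by DTNB colour development over 90 min at 37 C.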
% is set by controls: 0 for no effect and ±100 for the full control effect.

| SMILES | activity, negative = inhibition |
| --- | --- |
| C[C@H](O)C(=O)Nc1c(I)c(C(=O)NC(CO)CO)c(I)c(C(=O)NC(CO)CO)c1I | 3.66% [at 52.9 µM] (inactive) |
| C=C(C)CCO | 2% (inactive) |
| O=C1Cc2ccccc2N1c1c(Cl)cccc1Cl | 1.51% (inactive) |
| CN(C)CCOc1ccccc1Cc1ccccc1 | -2.25% [at 52.9 µM] (inactive) |
| COc1ccc2sc(C(=O)Nc3nnn[nH]3)c(OC(C)C)c2c1 | 0.992% (inactive) |
| O=[N+]([O-])c1ccc(Nc2ccc(Nc3ccccc3)c(S(=O)(=O)O)c2)c([N+](=O)[O-])c1 | 0.642% (inactive) |
| CCCCN | -0.653% [at 52.9 µM] (inactive) |
| CCCCCCCCCCCCCCCCCl | 0.0979% [at 23.6 µM] (inactive) |
| CCN(CC)C(C)=O | 1.84% (inactive) |
| CN(CC1(C)CCCO1)S(=O)(=O)c1ccc(Cl)c(S(N)(=O)=O)c1 (stereo not given) | -1.39% [at 52.9 µM] (inactive) |
| CCOc1ncc(F)c(=O)[nH]1 | -1.26% [at 52.9 µM] (inactive) |
| CC(C)(c1ccc(Oc2ccc3c(c2)C(=O)OC3=O)cc1)c1ccc(Oc2ccc3c(c2)C(=O)OC3=O)cc1 | -0.386% (inactive) |
| COC(=O)C1CC(=O)C(C(=O)OC)CC1=O (stereo not given) | 2.2% [at 10.5 µM] (inactive) |
| O=C(OCC(COC(=O)c1ccccc1)(COC(=O)c1ccccc1)COC(=O)c1ccccc1)c1ccccc1 | 6.22% (inactive) |
| CCOC(=O)[C@H](CCc1ccccc1)N[C@@H](C)C(=O)N1Cc2cc(OC)c(OC)cc2C[C@H]1C(=O)O | -2.2% [at 52.9 µM] (inactive) |
| COC(=O)[C@H]1[C@H]2C[C@@H]3c4[nH]c5cc(OC)ccc5c4CCN3C[C@H]2C[C@@H](OC(=O)COc2ccc(OC)cc2)[C@@H]1OC | 0.321% [at 52.9 µM] (inactive) |
| CCCCCCCCCCCCN1CCOCC1 | 1.26% (inactive) |
| Nc1ccnc(=O)[nH]1 | -1.85% (inactive) |
| Nc1cnn([C@@H]2O[C@H](CO)[C@@H](O)[C@H]2O)c(=O)n1 | 0.504% (inactive) |
| C=CCOc1nc(OCC=C)nc(OCC=C)n1 | 1.02% (inactive) |

| SMILES | activity, negative = inhibition |
| --- | --- |
| C=C(C)C(=O)OCCOCC | -0.574% (inactive) |
| C=C(C)C(=O)OC1CC(C)CC(C)(C)C1 (stereo not given) | 3.64% (inactive) |
| CC(C)NCCCC1(C(N)=O)c2ccccc2-c2ccccc21 | -0.0122% [at 52.9 µM] (inactive) |
| CC(CSC(=O)c1ccccc1)C(=O)N1C[C@@H](Sc2ccccc2)C[C@H]1C(=O)O (stereo not given in full) | 0.861% [at 23.6 µM] (inactive) |
| CCN1CCN(c2cc3c(cc2F)c(=O)c(C(=O)O)cn3C2CC2)CC1 | 0.656% [at 52.9 µM] (inactive) |
| CC(CN(C)C)CN1c2ccccc2CCc2ccccc21 (stereo not given) | -0.0488% [at 52.9 µM] (inactive) |
| CCCCNCCCC | 2.67% (inactive) |
| CCCCCCCCOC(=O)CCCCCCCCC(=O)OCCCCCCCC | 1.73% (inactive) |
| CC(=O)SC[C@@H](Cc1ccccc1)C(=O)NCC(=O)OCc1ccccc1 | 4.94% [at 52.9 µM] (inactive) |
| CC(C)OC(=O)c1ccccc1C(=O)OC(C)C | -4.7% (inactive) |
| CCCCCCOc1ccc(N)cc1 | -2.71% (inactive) |
| CC(C)Cc1ccc(C(C)C(=O)OCc2ccccn2)cc1 (stereo not given) | -0.363% [at 52.9 µM] (inactive) |
| O=c1[nH]sc2ccccc12 | -2.51% (inactive) |
| O=C(O)CNC(=O)c1ccccc1I | 0.285% [at 52.9 µM] (inactive) |
| O=P(O)(O)C(O)(Cc1cccnc1)P(=O)(O)O | 3.95% [at 52.9 µM] (inactive) |
| Oc1cccc(O)c1O | -4.58% (inactive) |
| CCCCCCC(C)Nc1ccc(Nc2ccccc2)cc1 (stereo not given) | -8.07% (inactive) |
| CCCCCCCCCCCCS(=O)(=O)Cl | -0.822% [at 23.6 µM] (inactive) |
| CC(=O)O[C@@H]1C[C@@H]2CC[C@@]1(C)C2(C)C | 0.394% (inactive) |
| CC(C)C(C)C | 0.278% (inactive) |

target: Acetylcholinesterase (Homo sapiens) (UniProt P22303); assay: Acetylcholinesterase (AChE) small molecule antagonists: enzyme-based qHTS assay (AID 1347397); conditions: Potency: AChE enzyme activity inhibition; outcome: AChE enzyme activity inhibition; series mostly up to 115 µM; activity change, negative = inhibition: at the top concentration; note: nearly all actives have a fitted effect of over 55% in size
Method in brief: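 In this quantitative HTS, compounds from the Tox21 10K collection were preincubated 30 min at ambient temperature with recombinant human AChE dispensed at 50 mU/mL. Hydrolysis of acetylthiocholine was then followed for 10 min by DTNB colour development.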

| SMILES | activity change, negative = inhibition |
| --- | --- |
| C[C@H](O)C(=O)Nc1c(I)c(C(=O)NC(CO)CO)c(I)c(C(=O)NC(CO)CO)c1I | 0.324% [at 53 µM] (inactive) |
| C=C(C)CCO | 2.21% (inactive) |
| O=C1Cc2ccccc2N1c1c(Cl)cccc1Cl | -0.387% (inactive) |
| CN(C)CCOc1ccccc1Cc1ccccc1 | -0.277% [at 53 µM] (inactive) |
| COc1ccc2sc(C(=O)Nc3nnn[nH]3)c(OC(C)C)c2c1 | 1.58% (inactive) |
| O=[N+]([O-])c1ccc(Nc2ccc(Nc3ccccc3)c(S(=O)(=O)O)c2)c([N+](=O)[O-])c1 | 11.1% (inactive) |
| CCCCN | 0.923% [at 53 µM] (inactive) |
| CCCCCCCCCCCCCCCCCl | 0.4% [at 23.6 µM] (inactive) |
| CCN(CC)C(C)=O | -3% (inactive) |
| CN(CC1(C)CCCO1)S(=O)(=O)c1ccc(Cl)c(S(N)(=O)=O)c1 (stereo not given) | 0.629% [at 53 µM] (inactive) |
| CCOc1ncc(F)c(=O)[nH]1 | -0.407% [at 53 µM] (inactive) |
| CC(C)(c1ccc(Oc2ccc3c(c2)C(=O)OC3=O)cc1)c1ccc(Oc2ccc3c(c2)C(=O)OC3=O)cc1 | 0.545% (inactive) |
| COC(=O)C1CC(=O)C(C(=O)OC)CC1=O (stereo not given) | 0.472% [at 10.5 µM] (inactive) |
| O=C(OCC(COC(=O)c1ccccc1)(COC(=O)c1ccccc1)COC(=O)c1ccccc1)c1ccccc1 | -0.949% (inactive) |
| CCOC(=O)[C@H](CCc1ccccc1)N[C@@H](C)C(=O)N1Cc2cc(OC)c(OC)cc2C[C@H]1C(=O)O | 0.554% [at 53 µM] (inactive) |
| COC(=O)[C@H]1[C@H]2C[C@@H]3c4[nH]c5cc(OC)ccc5c4CCN3C[C@H]2C[C@@H](OC(=O)COc2ccc(OC)cc2)[C@@H]1OC | -0.677% [at 53 µM] (inactive) |
| CCCCCCCCCCCCN1CCOCC1 | -1.29% (inactive) |
| Nc1ccnc(=O)[nH]1 | -0.883% (inactive) |
| Nc1cnn([C@@H]2O[C@H](CO)[C@@H](O)[C@H]2O)c(=O)n1 | 0.288% (inactive) |
| C=CCOc1nc(OCC=C)nc(OCC=C)n1 | 0.256% (inactive) |

| SMILES | activity change, negative = inhibition |
| --- | --- |
| C=C(C)C(=O)OCCOCC | 0.0169% (inactive) |
| C=C(C)C(=O)OC1CC(C)CC(C)(C)C1 (stereo not given) | 0.516% (inactive) |
| CC(C)NCCCC1(C(N)=O)c2ccccc2-c2ccccc21 | -0.103% [at 53 µM] (inactive) |
| CC(CSC(=O)c1ccccc1)C(=O)N1C[C@@H](Sc2ccccc2)C[C@H]1C(=O)O (stereo not given in full) | -0.415% [at 23.6 µM] (inactive) |
| CCN1CCN(c2cc3c(cc2F)c(=O)c(C(=O)O)cn3C2CC2)CC1 | 0.43% [at 53 µM] (inactive) |
| CC(CN(C)C)CN1c2ccccc2CCc2ccccc21 (stereo not given) | 1.11% [at 53 µM] (inactive) |
| CCCCNCCCC | 0.261% (inactive) |
| CCCCCCCCOC(=O)CCCCCCCCC(=O)OCCCCCCCC | 0.523% (inactive) |
| CC(=O)SC[C@@H](Cc1ccccc1)C(=O)NCC(=O)OCc1ccccc1 | -0.139% [at 53 µM] (inactive) |
| CC(C)OC(=O)c1ccccc1C(=O)OC(C)C | -0.387% (inactive) |
| CCCCCCOc1ccc(N)cc1 | -0.199% (inactive) |
| CC(C)Cc1ccc(C(C)C(=O)OCc2ccccn2)cc1 (stereo not given) | -0.853% [at 53 µM] (inactive) |
| O=c1[nH]sc2ccccc12 | -1.58% (inactive) |
| O=C(O)CNC(=O)c1ccccc1I | 2.15% [at 53 µM] (inactive) |
| O=P(O)(O)C(O)(Cc1cccnc1)P(=O)(O)O | 0.811% [at 53 µM] (inactive) |
| Oc1cccc(O)c1O | -13.4% (inactive) |
| CCCCCCC(C)Nc1ccc(Nc2ccccc2)cc1 (stereo not given) | -11.2% (inactive) |
| CCCCCCCCCCCCS(=O)(=O)Cl | 0.136% [at 23.6 µM] (inactive) |
| CC(=O)O[C@@H]1C[C@@H]2CC[C@@]1(C)C2(C)C | -0.136% (inactive) |
| CC(C)C(C)C | -0.542% (inactive) |
